# Laboratory results reported in PubChem BioAssay (Tox21).
# Inconclusive results are not listed. Entries that show only a call come without a potency. Activity calls are given as the source filed them. Unless noted, calls follow the shape of the dose curve; as a rule, active = well fitted curve in the direction sought with a large enough effect in the repeat runs; inconclusive = weak or mixed curves; inactive = no such curve, though single readings can be large; an effect the other way counts as inactive or inconclusive.
# Tests used:
# [1] = qHTS assay to identify small molecule that activate the aryl hydrocarbon receptor (AhR) signaling pathway - cell viability counter screen (AID 743086); also: nearly all actives have a fitted effect of over 45% in size; also: potency is read from the fitted curve at half-maximal effect
# Summary of the method: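 HepG2-AhR-luc (HG2L7.5c1) cells, 4000/well, treated 24 h at 37 C with compound; viability measured as CellTiter-Fluor fluorescence after 30 min in the same wells as the luciferase read.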
# [2] = qHTS assay for small molecule agonists of the antioxidant response element (ARE) signaling pathway - cell viability counter screen (AID 743203; calls by dose curve; also: nearly all actives have a fitted effect of over 55% in size; also: potency is read from the fitted curve at half-maximal effect)
# Summary of the method: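 ARE-bla HepG2 cells were plated, rested 5 h at 37C/5% CO2, then exposed to compounds in DMSO for 16 h. Viability was read as CellTiter-Glo luminescence after 30 min at room temperature, in the same wells as the ARE screen.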
# [3] = qHTS assay for small molecule activators of the heat shock response signaling pathway (AID 743210; active = well fitted activation curve with a large enough effect in the signal ratio in the repeat runs, with a control signal flat, not every such curve was filed as active; the % refers to the signal ratio;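 also: HeLa cells with beta-lactamase reporter driven by heat shock elements; series mostly up to about 63 µM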)
# Summary of the method: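 Quantitative high-throughput format using an engineered HeLa line in which heat shock response elements drive beta-lactamase; after 5 h with compound, cells received a B/G FRET substrate and fluorescence was read.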
# [4] = target: Peroxisome proliferator-activated receptor gamma (Homo sapiens) (UniProt P37231); experiment: qHTS assay to identify small molecule agonists of the peroxisome proliferator-activated receptor gamma (PPARg) signaling pathway (AID 743094; active = well fitted activation curve with a large enough effect in the signal ratio in the repeat runs, not every such curve was filed as active; the % refers to the signal ratio)
# Summary of the method: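 GeneBLAzer PPARg UAS-bla HEK293H cells were plated, rested 5 h, then exposed to compounds for 17 h at 37C. Beta-lactamase activity was read by LiveBLAzer B/G FRET substrate fluorescence after 1 h at room temperature.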
# [5] = target: Peroxisome proliferator-activated receptor gamma (Homo sapiens) (UniProt P37231); experiment: qHTS assay to identify small molecule antagonists of the peroxisome proliferator-activated receptor gamma (PPARg) signaling pathway (AID 743191; calls by dose curve; also: series mostly up to about 63 µM; nearly all actives have a fitted effect of over 30% in size)
# Summary of the method: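 GeneBLAzer PPARg UAS-bla HEK293H cells, 5 h post-plating, exposed to compounds 17 h at 37C. LiveBLAzer B/G FRET substrate added for 1 h at room temperature; beta-lactamase reporter read by fluorescence intensity.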
# [6] = qHTS assay to identify small molecule antagonists of the peroxisome proliferator-activated receptor gamma (PPARg) signaling pathway - cell viability counter screen (AID 743194); conditions: Potency: co-treated with 50 nM rosiglitazone; also: nearly all actives have a fitted effect of over 55% in size; also: potency is read from the fitted curve at half-maximal effect
# Summary of the method: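 Cytotoxicity counter screen in PPARg-bla HEK293H cells, same wells as reporter assay. Compounds plus 50 nM rosiglitazone (final) for 17 h at 37 C, then viability read by CellTiter-Glo luminescence.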
# [7] = qHTS assay for small molecule agonists of the antioxidant response element (ARE) signaling pathway (AID 743202; active = well fitted activation curve with a large enough effect in the signal ratio in the repeat runs, not every such curve was filed as active; the % refers to the signal ratio; also: potency is read from the fitted curve at half-maximal effect)
# Summary of the method: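 Agonist mode reporter screen: HepG2 cells with ARE-controlled beta-lactamase are incubated with test compounds for 16 h at 37 C, and beta-lactamase activity is measured as fluorescence of cleaved B/G FRET substrate.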
# [8] = qHTS assay for small molecule activators of the heat shock response signaling pathway - cell viability counter screen (AID 743209); also: nearly all actives have a fitted effect of over 50% in size
# Summary of the method: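 HSE-bla HeLa cells plated overnight, then exposed to Tox21 compounds (23 nL in DMSO) for 5 h at 37 C. After the bla reporter read, CellTiter-Glo was added in the same wells and luminescence read after 30 min at room temperature.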
# [9] = target: Aryl hydrocarbon receptor (Homo sapiens) (UniProt P35869); experiment: qHTS assay to identify small molecule that activate the aryl hydrocarbon receptor (AhR) signaling pathway (AID 743085);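 also: HG2L7.5c1 human HepG2 liver cells with stably integrated DRE-driven firefly reporter; series mostly up to about 70 µM; nearly all actives have a fitted effect of over 15% in size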
# Summary of the method: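 AhR agonist activity is inferred from enhanced light output of a DRE-controlled firefly luciferase reporter in HepG2 cells, measured with ONE-Glo following 24 h treatment at 37C.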
# [10] = qHTS assay to identify aromatase inhibitors - cell viability counter screen (AID 743084);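 also: cells stimulated with testosterone during compound exposure; nearly all actives have a fitted effect of over 55% in size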
# Chain of Peroxisome proliferator-activated receptor gamma (Homo sapiens) (P37231 whole entry, looked up): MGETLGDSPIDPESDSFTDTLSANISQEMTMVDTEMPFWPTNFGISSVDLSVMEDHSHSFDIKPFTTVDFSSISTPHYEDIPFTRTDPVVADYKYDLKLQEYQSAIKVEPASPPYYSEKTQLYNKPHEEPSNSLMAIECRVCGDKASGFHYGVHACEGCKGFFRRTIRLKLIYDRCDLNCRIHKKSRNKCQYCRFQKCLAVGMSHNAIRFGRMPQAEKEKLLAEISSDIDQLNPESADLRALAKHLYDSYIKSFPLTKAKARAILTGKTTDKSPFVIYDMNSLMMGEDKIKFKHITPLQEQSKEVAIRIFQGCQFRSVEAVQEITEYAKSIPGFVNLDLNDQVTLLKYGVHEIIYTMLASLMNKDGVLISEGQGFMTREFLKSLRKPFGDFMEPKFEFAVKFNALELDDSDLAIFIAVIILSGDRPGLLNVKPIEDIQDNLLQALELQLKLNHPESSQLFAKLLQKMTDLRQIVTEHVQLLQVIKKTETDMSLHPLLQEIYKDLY
# Chain of Aryl hydrocarbon receptor (Homo sapiens) (P35869 whole entry, looked up): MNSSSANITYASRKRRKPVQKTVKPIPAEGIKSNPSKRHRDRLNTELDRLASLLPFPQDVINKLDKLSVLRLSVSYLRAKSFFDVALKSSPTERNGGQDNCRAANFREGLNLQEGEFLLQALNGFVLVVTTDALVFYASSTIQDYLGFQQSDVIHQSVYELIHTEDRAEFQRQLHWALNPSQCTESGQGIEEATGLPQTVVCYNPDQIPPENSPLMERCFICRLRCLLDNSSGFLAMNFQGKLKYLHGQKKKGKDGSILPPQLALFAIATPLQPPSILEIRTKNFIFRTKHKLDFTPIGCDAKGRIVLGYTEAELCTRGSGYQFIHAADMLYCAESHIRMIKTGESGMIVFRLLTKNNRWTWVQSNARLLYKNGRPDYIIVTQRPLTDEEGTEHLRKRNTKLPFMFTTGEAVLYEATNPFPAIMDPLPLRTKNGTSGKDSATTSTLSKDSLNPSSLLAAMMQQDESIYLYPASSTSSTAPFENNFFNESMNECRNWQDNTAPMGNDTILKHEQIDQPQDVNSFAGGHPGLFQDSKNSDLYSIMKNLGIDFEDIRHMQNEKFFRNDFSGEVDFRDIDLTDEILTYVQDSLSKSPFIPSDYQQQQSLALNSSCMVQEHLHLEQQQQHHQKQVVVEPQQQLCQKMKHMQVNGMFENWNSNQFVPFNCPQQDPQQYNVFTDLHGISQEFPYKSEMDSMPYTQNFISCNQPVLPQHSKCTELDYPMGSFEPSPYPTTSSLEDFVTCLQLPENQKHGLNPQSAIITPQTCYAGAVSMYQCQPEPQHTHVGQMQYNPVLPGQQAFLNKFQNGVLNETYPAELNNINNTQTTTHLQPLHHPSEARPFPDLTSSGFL
Structure (SMILES),Potency [1],Potency [2],outcome [3],Potency [4],Potency [5],Potency [6],Potency [7],Potency [8],Potency [9],Potency [10]
C=CC(=O)NCNC(=O)C=C,inactive,inactive,inactive,–,–,–,–,–,–,–
C=CC(=O)OCCCCO,inactive,inactive,–,inactive,inactive,inactive,3.86 µM (active),–,–,–
CCO[C@H]1O[C@@H]2OC3(C)CC[C@H]4[C@H](C)CC[C@@H]([C@H]1C)[C@@]24OO3,–,inactive,inactive,–,–,–,–,inactive,–,–
COP(=S)(OC)Oc1ccc([N+](=O)[O-])cc1Cl,61.1 µM (active),inactive,inactive,inactive,–,inactive,–,inactive,–,–
Cc1ccc(-c2c(Cl)nc(C#N)n2S(=O)(=O)N(C)C)cc1,inactive,–,–,inactive,–,–,–,–,inactive,–
COc1ccc(-c2ccccc2)cc1NNC(=O)OC(C)C,–,inactive,inactive,–,–,inactive,16 µM (active),–,–,inactive
O=C(N[C@H](c1ccccc1)[C@@H]1CN2CCC1CC2)c1c(Cl)ccc(C(F)(F)F)c1Cl,39.2 µM (active),49.3 µM (active),inactive,–,–,inactive,–,–,inactive,–
CO[C@@H]1[C@H](OC(=O)NC(=O)CCl)CC[C@]2(CO2)[C@H]1[C@@]1(C)O[C@@H]1CC=C(C)C,inactive,inactive,–,–,–,inactive,–,–,inactive,–
C[C@@H]1CC[C@H]2[C@@H](C)C(=O)O[C@@H]3O[C@@]4(C)CC[C@@H]1[C@]32OO4,–,inactive,inactive,–,–,inactive,–,inactive,inactive,–
C[C@]12CC[C@H]3[C@@H](CCC4=CC(=O)CC[C@@H]43)[C@@H]1CC[C@@H]2OC(=O)CCC1CCCCC1,–,inactive,inactive,–,–,inactive,–,inactive,–,–
CN1C[C@H](CNC(=O)OCc2ccccc2)C[C@@H]2c3cccc4c3c(cn4C)C[C@H]21,29.8 µM (active),33.5 µM (active),inactive,–,inactive,26.6 µM (active),–,inactive,–,–
CCOP(=S)(Oc1ccc([N+](=O)[O-])cc1)c1ccccc1 (centres undefined),inactive,inactive,–,–,–,inactive,–,inactive,–,inactive
O=S1OC[C@@H]2[C@H](CO1)[C@]1(Cl)C(Cl)=C(Cl)[C@@]2(Cl)C1(Cl)Cl (some centres undefined),inactive,–,–,inactive,–,–,–,–,inactive,–
C=CC(=O)OCC(C)O (centres undefined),inactive,inactive,inactive,–,inactive,inactive,8.91 µM (active),inactive,inactive,–
Cl/C=C\C[N+]12CN3CN(CN(C3)C1)C2,inactive,inactive,inactive,–,–,–,–,inactive,inactive,–
CCCCc1c(C)nc(NCC)nc1OS(=O)(=O)N(C)C,–,inactive,inactive,–,–,inactive,27.3 µM (active),inactive,–,–
O=C(CBr)Nc1ccc(Cl)cc1C(=O)c1ccccc1F,–,inactive,inactive,–,inactive,inactive,23.7 µM (active),inactive,–,–
Clc1ccc(C2(Cn3cncn3)CC(Br)CO2)c(Cl)c1 (centres undefined),–,inactive,inactive,inactive,–,inactive,inactive,inactive,–,inactive
CCC(C)(NC(=O)c1cc(Cl)c(C)c(Cl)c1)C(=O)CCl (centres undefined),–,21.8 µM (active),–,–,–,39.1 µM (active),–,–,inactive,–
CO/N=C(/C(=O)OC)c1ccccc1COc1ccccc1C,inactive,inactive,inactive,–,–,inactive,19.3 µM (active),inactive,inactive,–
Sc1ccccc1Cl,–,inactive,inactive,–,–,inactive,inactive,–,–,–
C=C(C#N)CCC#N,inactive,inactive,inactive,inactive,inactive,inactive,–,inactive,inactive,–
O=C(O)C(F)(F)C(F)(F)C(F)(F)C(F)(F)C(F)(F)C(F)(F)C(F)(F)C(F)(F)C(F)(F)F,inactive,inactive,inactive,inactive,–,inactive,24.3 µM (active),inactive,–,–
CCn1cc[n+](C)c1,inactive,inactive,–,–,–,inactive,inactive,inactive,–,–
NCCCNCCCN,inactive,inactive,inactive,–,–,inactive,–,–,inactive,–
CC(=O)c1cc2c(cc1C)C(C)(C)C(C)CC2(C)C (centres undefined),inactive,inactive,inactive,inactive,–,inactive,–,–,–,–
Clc1cc(C(Cl)(Cl)Cl)cnc1Cl,inactive,61.1 µM (active),–,inactive,inactive,inactive,–,–,inactive,–
CC1CC(CC2CCC(N)C(C)C2)CCC1N (centres undefined),–,inactive,inactive,inactive,–,inactive,–,inactive,inactive,–
O=S(=O)(O)C(F)(F)C(F)(F)C(F)(F)C(F)(F)F,–,inactive,inactive,inactive,–,–,–,–,inactive,–
